Screens as filed in PubChem BioAssay.
Rows were chosen to be rich in hits. Some 1.2% of all compounds tested hit in one or more screens of this group.
RGS7-Gao reg: regulators of human RGS7-Galphao interaction; P09471; Multiplexed bead flow cytometry, RGS7-Galphao binding; actives lie on both sides; binding response (% of control), % at 10 µM; 220,000 tested, 0.35% active; AID 1439; in the data active = binding response below about 49% or above about 150%; inconclusive = no clear call, values can overlap the other calls; inactive = in between;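 note: fluorescent Galphao held in activated GDP-AlF4 state binding bead-coupled RGS7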
Target sequence (P09471 whole entry, looked up): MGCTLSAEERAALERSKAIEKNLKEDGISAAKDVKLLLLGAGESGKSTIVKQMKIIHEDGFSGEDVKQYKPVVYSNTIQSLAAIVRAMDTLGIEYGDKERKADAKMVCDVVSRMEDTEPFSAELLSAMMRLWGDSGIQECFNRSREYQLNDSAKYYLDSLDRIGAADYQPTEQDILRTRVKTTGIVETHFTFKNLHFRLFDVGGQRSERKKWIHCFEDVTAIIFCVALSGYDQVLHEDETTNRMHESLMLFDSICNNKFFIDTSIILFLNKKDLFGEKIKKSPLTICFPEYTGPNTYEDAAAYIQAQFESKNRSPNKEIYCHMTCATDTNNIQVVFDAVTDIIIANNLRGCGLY
GSH bead fluor: compound fluoresces at 488/530 nm on GSH beads; AID 1776; 190,000 tested, 0.25% active; fluorescence (KMESF) at 10 µM; GSH beads flow cytometry, compound fluorescence 488/530 nm; hits give high values; in the data active = fluorescence above about 89;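 note: glutathione beads carrying GST-tagged Bcl family fusion proteins plus one bare bead set; values are compound well signal with DMSO vehicle wells as background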
RGS4-Gao reg: modulates binding of RGS4 to human Galphao | P09471 | Multiplexed bead flow cytometry; actives lie on both sides | binding response (% of control), % at 10 µM | 220,000 tested, 0.33% active; in the data active = binding response below about 49% or above about 150%; inactive = in between;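 note: fluorescent Galphao activated with aluminum fluoride binding bead-coupled RGS4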
Avidin fluor: avidin bead compound fluorescence profile | Avidin beads, compound fluorescence 488/530 nm, flow cytometry; hits give high values | fluorescence (KMESF) at 10 µM | 220,000 tested, 0.38% active; in the data active = fluorescence above about 47
RGS16-Gao: regulators of human RGS16-Galphao interaction | AID 1441 | 220,000 tested, 0.38% active | binding response (% of control), % at 10 µM | bead-based flow cytometry RGS16-Galphao binding, fluorescence; actives lie on both sides;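 note: Galphao activated by GDP with aluminum fluoride before binding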
Target sequence (O15492 whole entry, looked up): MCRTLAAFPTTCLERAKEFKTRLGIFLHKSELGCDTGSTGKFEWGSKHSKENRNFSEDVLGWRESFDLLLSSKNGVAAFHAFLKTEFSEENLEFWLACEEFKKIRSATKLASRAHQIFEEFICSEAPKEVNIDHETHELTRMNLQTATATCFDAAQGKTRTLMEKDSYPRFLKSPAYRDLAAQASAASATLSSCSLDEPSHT
Target sequence (P09471 whole entry, looked up): as the sequence (P09471 whole entry, looked up) above
RGS8-Gao: regulators of human RGS8-Galphao interaction. multiplexed bead flow cytometry, RGS8-Galphao binding; actives lie on both sides. AID 1423. P09471. response (percent of control binding), % at 10 µM. 220,000 tested, 0.34% active; in the data active = response below about 60% or above about 140%; inactive = in between;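 note: Galphao activated as the GDP aluminium fluoride complex binding bead-coupled RGS8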
RGS-Gao: modulates binding between human RGS4 and Galphao | shares compounds with RGS16-Gao | multiplexed bead flow cytometry, RGS–Galpha-o binding | RGS4–Galpha-o binding response, % at 10 µM | 1,600 tested, 99% active | AID 1504;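 note: fluorescently labeled Galpha-o bound to GDP with aluminium fluoride binding biotinylated RGS beads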
Avidin counter: interferes with biotinylated probe binding to avidin beads | shares compounds with RGS16-Gao | streptavidin beads, fluorescein-biotin binding, flow cytometry | inhibition, % at 10 µM | 1,700 tested, under 10 active | AID 1783;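 active = inhibition above 50%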;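 note: median green fluorescence of gated singlet beads compared with DMSO control wells; 0% = DMSO wells and 100% = complete loss of bead fluorescence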
RGS8-Gao confirm: confirmation of regulators of human RGS8-Galphao interaction; shares compounds with RGS16-Gao; bead-based flow cytometry RGS8-Galphao binding, fluorescence; actives lie on both sides; 1,700 tested, 3% active; AID 1836; binding response (% of control), % at 10 µM; in the data active = binding response below about 72% or above about 130%; inactive = in between;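 note: Galphao activated as GDP AlF4 complex before binding bead RGS8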
RGS7-Gao single: confirmation of regulators of human RGS7-Galphao interaction | shares compounds with RGS16-Gao | bead-based flow cytometry RGS7-Galphao binding; actives lie on both sides | response (percent of control binding), % at 10 µM | 1,700 tested, 7.8% active; in the data active = response below about 75% or above about 130%; inactive = in between;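 note: fluorescent Galphao activated with GDP and aluminum fluoride binding bead-coupled RGS7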
RGS16-Gao single: RGS16-Galphao interaction regulation, single point confirmation | shares compounds with RGS16-Gao | bead-based flow cytometry, RGS16-Galphao binding; actives lie on both sides | response (% of control binding), % at 10 µM | 1,700 tested, 4% active | AID 1838; in the data active = response below about 74% or above about 130%; inactive = in between;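 note: Galphao activated as the GDP aluminium fluoride complex binding bead-coupled RGS16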
RGS4-Gao confirm: RGS4-Galphao interaction regulation, single point confirmation | shares compounds with RGS16-Gao | RGS4-Galphao binding, multiplexed bead flow cytometry; actives lie on both sides | binding response (% of control), % at 10 µM | 1,700 tested, 4% active | AID 1840; in the data active = binding response below about 74% or above about 130%; inactive = in between
RGS19-Gao conf: RGS19-Galphao interaction regulation, single point confirmation | AID 1841 | response (percent of control binding), % at 10 µM | 1,700 tested, 5% active | shares compounds with RGS16-Gao | bead-based flow cytometry RGS19-Galphao binding; actives lie on both sides; in the data active = response below about 50% or above about 160%; inactive = in between;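 note: 100% = no compound control and 0% = blank background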
Numbers without * were called inactive; i = inactive; ? = inconclusive; · = no result shown; [ ] = another dose, or the depositor's remark. Unless noted, the rule behind the calls is not given here.

SMILES	RGS7-Gao reg	GSH bead fluor	RGS4-Gao reg	Avidin fluor	RGS16-Gao	RGS8-Gao	Avidin counter	RGS8-Gao confirm	RGS7-Gao single	RGS16-Gao single	RGS4-Gao confirm	RGS19-Gao conf	others
CCOC(=O)/C(C#N)=N/Nc1c(C)n(C)n(-c2ccccc2)c1=O	102.8	11	101.8	9	101.2	102.8	·	·	·	·	·	·
CS(=O)(=O)N(CC(=O)Nc1ccc2c(c1)OCCO2)Cc1ccccc1	98.2	55	100.8	7	97.6	100.5	·	·	·	·	·	·
COCCN1C(=O)c2ccccc2C(C(=O)NCCN(C)C)C1c1ccc(F)cc1 (stereo unspecified)	93.0	24	91.4	32	95.7	96.5	·	·	·	·	·	·
CC(=O)c1sc(Nc2nc3cc4c(cc3s2)OCO4)nc1C	95.3	9	97.7	11	94.8	95.3	·	·	·	·	·	·
CCC(CO)NCCNC(CC)CO (stereo unspecified)	61.1	11	27.0*	10	-120.3	86.5	0.8	99.2	89.4	97.7	94.6	79.2
CCCC(=O)NC(=S)Nc1cccc(C(C)=O)c1	118.7	36	114.1	14	325.6	145.0*[activator]	1.2	99.7	100.1	100.4	100.2	97.7	RGS-Gao=114.1*
Cc1occc1C(=O)NNC(=O)Nc1ccc([N+](=O)[O-])cc1	99.0	10	98.2	14	99.6	98.6	·	·	·	·	·	·
NS(=O)(=O)c1ccc(CCNC(=O)C2CCC(Cn3c(=S)[nH]c4ccccc4c3=O)CC2)cc1 (stereo unspecified)	16.7*	14	22.1*	2	11.4*	13.3*	1.2	103.2	104.5	105.2	103.1	100.9
C=CCN=C(NC#N)SCC(=O)NC(C)(C)C	45.5*	13	-27.7*	5	i	61.1	0.9	101.8	100.0	105.9	98.2	104.7
COc1ccc(C[C@H]2CN3C(=NC[C@@H]3C(C)C)N2CCNC(=O)CCC2CCCCC2)cc1	10.0*	21	26.9*	-1	13.7*	19.6*	0.1	103.3	135.8*[activator]	115.7	126.0*[activator]	133.5
Cc1cccc(NC(=O)CCn2ccnc2C)c1	16.1*	30	21.8*	0	12.7*	14.3*	-0.8	101.8	93.9	101.9	98.2	96.0
O=C(NCC1CCCO1)C(c1cccs1)N(Cc1ccccc1Cl)C(=O)c1ccc(-c2ccccc2)[nH]1 (stereo unspecified)	86.8	7	99.2	14	178.1*[activator]	119.2	2.0	100.7	97.9	101.8	98.6	92.3	RGS-Gao=99.2*
O=C(c1cccs1)N1CCc2ccccc21	152.6*[activator]	27	154.3*[activator]	4	136.1	125.9	-0.5	92.5	86.0	88.9	89.0	89.6
O=C(NCc1ccco1)C(C(=O)c1ccc(F)cc1)n1ccccc1=O (stereo unspecified)	97.8	22	101.0	5	95.3	100.5	·	·	·	·	·	·
O=c1c(Cl)c(Cl)cnn1Cc1nnc(-c2ccccc2Br)o1	103.1	21	102.5	4	101.6	102.8	·	·	·	·	·	·
Cc1ccc(C(=O)NCCc2nc3ccccc3[nH]2)cc1[N+](=O)[O-]	100.1	5	102.1	3	136.7	108.7	·	·	·	·	·	·
CC(C)CC(NC(=O)C(CC(C)C)NC(=O)OC(C)(C)C)C(=O)O (stereo unspecified)	·	17	·	·	·	·	-0.4	98.1	100.3	95.3	98.1	87.4
CCO[C@@H]1OC(C(=O)N2CCN(Cc3ccc4c(c3)OCO4)CC2)=C[C@H](c2cn(C(C)=O)c3ccccc23)[C@H]1CCCO	167.3*[activator]	19	136.9	7	123.1	107.3	-0.8	105.1	103.6	109.3	104.6	111.5	RGS-Gao=136.9*
CC1=C(C(N)=O)C(c2cccs2)n2nc(-c3cccc(Cl)c3)nc2N1 (stereo unspecified)	100.9	25	99.4	27	106.1	101.5	·	·	·	·	·	·
Cc1ccc(S(=O)(=O)Nc2ccccc2/C=N/c2nc3ccccc3n2C)cc1	·	9	100.2	5	102.0	102.3	0.4	98.3	99.6	98.6	95.1	104.9
COc1ccc(NC(=O)Nc2nnc(-c3ccccc3SCc3ccccc3)s2)cc1	·	33	·	·	·	·	0.1	102.6	104.5	105.4	102.8	103.6
COc1cc([N+](=O)[O-])cc(/C=N/NC(=O)CSc2ccccn2)c1O	?	·	93.5	7	89.8	94.6	·	·	·	·	·	·
COC(=O)c1ccc(Cl)c(NC(=O)NC23CC4CC(CC(C4)C2)C3)c1	102.5	18	99.5	12	99.1	99.0	·	·	·	·	·	·
Cn1nc(C(F)(F)F)c(-c2ccccc2)c1NC(=O)c1ccco1	?	·	82.4	3	84.2	92.8	·	·	·	·	·	·
CC12C(=O)N(c3nccs3)C(=O)C1C1C=CC2C1 (stereo unspecified)	·	29	·	·	·	·	-0.5	102.6	97.9	99.6	96.8	88.9
SMILES	RGS7-Gao reg	GSH bead fluor	RGS4-Gao reg	Avidin fluor	RGS16-Gao	RGS8-Gao	Avidin counter	RGS8-Gao confirm	RGS7-Gao single	RGS16-Gao single	RGS4-Gao confirm	RGS19-Gao conf	others
C=C(C)CC(NCCc1ccccc1)c1ccco1 (stereo unspecified)	134.6	14	155.8*[activator]	15	135.2	106.3	-0.1	99.4	89.2	96.1	95.6	81.8
COc1ccc(OC)c2sc(NC(=O)C3=COCCO3)nc12	105.2	25	104.4	7	101.7	102.2	·	·	·	·	·	·
CC1=CC(C)(C)N=C(NC#N)N1	44.3*	46	42.3*	-2	77.2	60.2	-0.2	98.7	93.3	97.4	97.0	102.3
COC(=O)c1ccc(C(=O)OC)c(=O)[nH]1	?	·	95.8	10	99.9	100.2	·	·	·	·	·	·
CCOC(=O)c1ccc(S(=O)(=O)N2CCN(S(=O)(=O)CC)CC2)cc1	103.5	16	105.7	6	71.3	99.8	·	·	·	·	·	·
COc1ccc(-c2ocnc2C(=O)Nc2ccccc2N2CCCCC2)cc1	229.9*[activator]	16	127.9	221*	112.9	98.8	·	·	·	·	·	·	RGS-Gao=127.9*
CCC(CC)C(=O)NCCc1ccc(OC)cc1	·	34	237.7*[activator]	·	·	·	2.3	97.3	97.4	97.2	98.4	99.4
CCC(C)(C)c1nnc(NC(=O)c2cccc([N+](=O)[O-])c2)s1	89.2	12	88.8	2	20.3*	74.9	1.8	103.2	105.4	108.7	106.9	92.0	RGS-Gao=88.8*
O=C(NNC(=S)Nc1ccc(Br)cc1Cl)c1ccncc1	164.3*[activator]	21	112.4	90*	110.3	102.0	1.8	101.8	100.5	103.7	102.9	109.5	RGS-Gao=112.4*
